Test results from PubChem BioAssay (EPA / NIEHS).
Values joined by “and” are separate entries in the source; they are usually repeats but may differ in a detail not shown here. Equal entries are not always repeated. The source holds several records for some structures; these can differ, active in one and inactive in another. Active and inactive are the calls of the source. Rule for the calls: active = hit-call score of the fitted dose curve at least 0.9, where 1 is the maximum; inactive = score below 0.9.

Columns and labels:
Settings in all cases: mRNA level, 48 h; actives raise or lower the signal
[1] = read-out: Alkaline Phosphatase, Placental (ALPP) gene, ALPP (gene 250); assay: LTEA_HepaRG_ALPP: Life Technologies and Expression Analysis (LTEA) Assay for Alkaline Phosphatase, Placental (ALPP) gene using HepaRG (AID 2283468);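 for AC50: ALPP transcript by TaqMan qRT-PCR normalized to ACTB GAPDH and POLR2A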
In short: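 Expression of ALPP was quantified by qRT-PCR against three housekeeping genes in human HepaRG cultures treated for 48 h with an eight-point concentration series up to 100 uM. Activity in either direction was fitted relative to 0.5% DMSO.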

[2] = read-out: Bcl-2 (BAD) gene, BAD (gene 572); assay: LTEA_HepaRG_BAD: Life Technologies and Expression Analysis (LTEA) Assay for Bcl-2 (BAD) gene using HepaRG (AID 2283469)
In short: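 BAD transcript change, measured by qRT-PCR against three housekeeping genes and fitted in both directions relative to 0.5% DMSO, after 48 h chemical treatment of human HepaRG liver cells at concentrations up to 100 uM.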

[3] = read-out: Bcl-2 (BAX) gene, BAX (gene 581); assay: LTEA_HepaRG_BAX: Life Technologies and Expression Analysis (LTEA) Assay for Bcl-2 (BAX) gene using HepaRG (AID 2283470)
In short: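 Differentiated human HepaRG cells, plated 48 h then switched to serum-free induction medium, were exposed 48 h to 8 half-log concentrations up to 100 uM in 0.5% DMSO; BAX mRNA measured by qRT-PCR, normalized to ACTB, GAPDH, POLR2A.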

[4] = read-out: adenosine kinase (ADK) gene, ADK (gene 132); assay: LTEA_HepaRG_ADK: Life Technologies and Expression Analysis (LTEA) Assay for adenosine kinase (ADK) gene using HepaRG (AID 2283471)
In short: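 Differentiated HepaRG cells dosed 48 h in serum-free induction medium, 0.5% DMSO vehicle, eight half-log concentrations from 100 uM, in duplicate. ADK mRNA by TaqMan qRT-PCR normalised to ACTB, GAPDH, POLR2A; bidirectional fit versus DMSO.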

[5] = read-out: Alpha-fetoprotein (AFP) gene, AFP (gene 174); assay: LTEA_HepaRG_AFP: Life Technologies and Expression Analysis (LTEA) Assay for Alpha-fetoprotein (AFP) gene using HepaRG (AID 2283472)
In short: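 Human HepaRG cells plated 48 h, then switched to serum-free induction medium and exposed in duplicate for 48 h to 8-point half-log series from 100 uM in 0.5% DMSO. AFP mRNA by qRT-PCR, normalized to ACTB, GAPDH, POLR2A; bidirectional fit versus DMSO.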

BCL2L11 (gene 10018) = assay: LTEA_HepaRG_BCL2L11: Life Technologies and Expression Analysis (LTEA) Assay for Bcl-2 (BCL2L11) gene using HepaRG (AID 2283473)
In short: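 Cells were plated, cultured 48 h, switched to serum-free induction medium, then dosed in duplicate for 48 h at eight half-log concentrations up to 100 uM. Lysates underwent RNA isolation and TaqMan qRT-PCR; gain or loss versus DMSO was fitted.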

[6] = read-out: Apolipoprotein A-V (APOA5) gene, APOA5 (gene 116519); assay: LTEA_HepaRG_APOA5: Life Technologies and Expression Analysis (LTEA) Assay for Apolipoprotein A-V (APOA5) gene using HepaRG (AID 2283474)
In short: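 Human liver HepaRG cells are treated 48 h with test chemicals (100 uM top, half-log dilutions, 0.5% DMSO). APOA5 mRNA induction or loss is measured by qRT-PCR relative to vehicle.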

[7] = read-out: Apoptosis regulator Bcl-2 (Homo sapiens) (UniProt P10415); assay: LTEA_HepaRG_BCL2: Life Technologies and Expression Analysis (LTEA) Assay for Bcl-2 gene using HepaRG (AID 2283475)
In short: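 Differentiated HepaRG cells in serum-free induction medium were exposed for 48 h to eight half-log concentrations up to 100 uM in 0.5% DMSO, in duplicate. BCL2 mRNA was quantified by TaqMan qRT-PCR normalised to ACTB, GAPDH and POLR2A, with bidirectional fitting versus DMSO.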

[8] = read-out: Bcl-2 (BID) gene, BID (gene 637); assay: LTEA_HepaRG_BID: Life Technologies and Expression Analysis (LTEA) Assay for Bcl-2 (BID) gene using HepaRG (AID 2283476)
In short: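 Differentiated HepaRG cells in serum-free induction medium were exposed in duplicate for 48 h to eight half-log concentrations up to 100 uM in 0.5% DMSO. BID mRNA was quantified by qRT-PCR, normalized to ACTB, GAPDH and POLR2A.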

Caspase-3 (Homo sapiens) = Caspase-3 (Homo sapiens) (UniProt P42574); assay: LTEA_HepaRG_CASP3: Life Technologies and Expression Analysis (LTEA) Assay for cysteine-aspartic acid protease (CASP3) using HepaRG (AID 2283477)
Caspase-3 (Homo sapiens), sequence (P42574 whole entry, looked up): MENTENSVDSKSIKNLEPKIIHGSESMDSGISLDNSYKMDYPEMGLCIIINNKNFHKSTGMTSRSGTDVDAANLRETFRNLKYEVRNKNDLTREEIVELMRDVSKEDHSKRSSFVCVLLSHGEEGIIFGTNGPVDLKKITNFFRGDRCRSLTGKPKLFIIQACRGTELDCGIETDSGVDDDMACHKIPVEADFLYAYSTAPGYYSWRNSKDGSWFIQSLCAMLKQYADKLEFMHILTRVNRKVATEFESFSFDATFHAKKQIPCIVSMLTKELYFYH
In short: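 In HepaRG liver cells dosed for 48 h at up to 100 uM (eight-point, duplicate), CASP3 expression changes are scored by qRT-PCR. Activity is fitted in both directions with 0.5% DMSO as baseline.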

[9] = read-out: Cytochrome P450 (CYP24A1), CYP24A1 (gene 1591); assay: LTEA_HepaRG_CYP24A1: Life Technologies and Expression Analysis (LTEA) Assay for Cytochrome P450 (CYP24A1) using HepaRG (AID 2283478)
In short: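 Human liver HepaRG cultures receive each chemical for 48 h across an eight-point half-log series topping at 100 uM in 0.5% DMSO. Induction or suppression of CYP24A1 mRNA is scored relative to vehicle after housekeeping-gene normalization.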

[10] = read-out: Cytochrome P450 (CYP1A2), CYP1A2 (gene 1544); assay: LTEA_HepaRG_CYP1A2: Life Technologies and Expression Analysis (LTEA) Assay for Cytochrome P450 (CYP1A2) using HepaRG (AID 2283479);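 for AC50: TaqMan qRT-PCR transcript level normalized to ACTB GAPDH and POLR2A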
In short: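 Assesses CYP1A2 mRNA in human HepaRG liver cells after 48 h chemical exposure at up to 100 uM. Values come from qRT-PCR with bidirectional curve fitting relative to DMSO.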

[11] = read-out: cysteine-aspartic acid protease (CASP8), CASP8 (gene 841); assay: LTEA_HepaRG_CASP8: Life Technologies and Expression Analysis (LTEA) Assay for cysteine-aspartic acid protease (CASP8) using HepaRG (AID 2283480)
In short: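 HepaRG, 48 h exposure, duplicate wells; 8 conc, half-log from 100 uM, 0.5% DMSO. Serum-free induction medium. CASP8 mRNA by TaqMan qRT-PCR, norm. ACTB/GAPDH/POLR2A; gain/loss fitted vs DMSO.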

[12] = read-out: Cytochrome P450 (CYP2B6), CYP2B6 (gene 1555); assay: LTEA_HepaRG_CYP2B6: Life Technologies and Expression Analysis (LTEA) Assay for Cytochrome P450 (CYP2B6) using HepaRG (AID 2283481)
In short: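 Using 48 h treatment of HepaRG cells in serum-free induction medium, concentrations spanned half-log steps from 100 uM in 0.5% DMSO vehicle. CYP2B6 mRNA induction or loss is scored by qRT-PCR against DMSO.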

[13] = read-out: Cytochrome P450 2C19 (Homo sapiens) (UniProt P33261); assay: LTEA_HepaRG_CYP2C19: Life Technologies and Expression Analysis (LTEA) Assay for CYP2C19 using HepaRG (AID 2283482)
In short: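 Human HepaRG liver cells received test chemicals for 48 h (highest 100 uM, half-log dilutions in 0.5% DMSO). CYP2C19 mRNA induction or loss is read by multiplexed qRT-PCR and fitted in both directions versus vehicle.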

CYP2C8 (gene 1558) = assay: LTEA_HepaRG_CYP2C8: Life Technologies and Expression Analysis (LTEA) Assay for CYP2C8 using HepaRG (AID 2283483)
In short: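 CYP2C8 mRNA induction or loss, by qRT-PCR normalized to ACTB/GAPDH/POLR2A, is read in HepaRG cells after 48 h treatment. Concentrations run from 100 uM down in half-log dilutions, with 0.5% DMSO as vehicle and baseline.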

CYP2E1 (gene 1571) = assay: LTEA_HepaRG_CYP2E1: Life Technologies and Expression Analysis (LTEA) Assay for CYP2E1 using HepaRG (AID 2283485)
In short: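 HepaRG cells in serum-free induction medium exposed 48 h to test chemicals, 8 half-log concentrations up to 100 uM in 0.5% DMSO, duplicate. CYP2E1 mRNA by qRT-PCR, normalized to ACTB, GAPDH, POLR2A; bidirectional fit versus DMSO.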

CYP4A11 (gene 1579) = assay: LTEA_HepaRG_CYP4A11: Life Technologies and Expression Analysis (LTEA) Assay for CYP4A11 using HepaRG (AID 2283486)
In short: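 Readout is CYP4A11 mRNA induction or suppression (qRT-PCR, ACTB/GAPDH/POLR2A normalization) in human HepaRG cells after 48 h chemical treatment, concentrations to 100 uM in 0.5% DMSO, fitted bidirectionally against vehicle.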

[14] = read-out: Cytochrome P450 3A4 (Homo sapiens) (UniProt P08684); assay: LTEA_HepaRG_CYP3A4: Life Technologies and Expression Analysis (LTEA) Assay for CYP3A4 using HepaRG (AID 2283487)
In short: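 Differentiated HepaRG cells in serum-free induction medium exposed in duplicate for 48 h to 8 half-log concentrations up to 100 uM in 0.5% DMSO. CYP3A4 mRNA measured by qRT-PCR normalized to ACTB, GAPDH and POLR2A; bidirectional fit versus DMSO.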

CYP2C9 (gene 1559) = assay: LTEA_HepaRG_CYP2C9: Life Technologies and Expression Analysis (LTEA) Assay for CYP2C9 using HepaRG (AID 2283484)
In short: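 Cells plated 48 h, switched to serum-free induction medium, then treated in duplicate for 48 h at eight concentrations (max 100 uM, 0.5% DMSO). RNA then analysed by qRT-PCR for CYP2C9; curves fitted in both directions relative to DMSO.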

Measured: AC50

Apoptosis regulator Bcl-2 (Homo sapiens), sequence (P10415 whole entry, looked up): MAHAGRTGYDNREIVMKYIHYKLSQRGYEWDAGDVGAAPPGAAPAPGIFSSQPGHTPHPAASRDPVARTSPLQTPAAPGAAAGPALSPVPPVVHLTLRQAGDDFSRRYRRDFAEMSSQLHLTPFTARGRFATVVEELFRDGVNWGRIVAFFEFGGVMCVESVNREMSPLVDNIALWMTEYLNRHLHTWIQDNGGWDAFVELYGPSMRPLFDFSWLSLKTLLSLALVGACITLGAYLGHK
Cytochrome P450 2C19 (Homo sapiens), sequence (P33261 whole entry, looked up): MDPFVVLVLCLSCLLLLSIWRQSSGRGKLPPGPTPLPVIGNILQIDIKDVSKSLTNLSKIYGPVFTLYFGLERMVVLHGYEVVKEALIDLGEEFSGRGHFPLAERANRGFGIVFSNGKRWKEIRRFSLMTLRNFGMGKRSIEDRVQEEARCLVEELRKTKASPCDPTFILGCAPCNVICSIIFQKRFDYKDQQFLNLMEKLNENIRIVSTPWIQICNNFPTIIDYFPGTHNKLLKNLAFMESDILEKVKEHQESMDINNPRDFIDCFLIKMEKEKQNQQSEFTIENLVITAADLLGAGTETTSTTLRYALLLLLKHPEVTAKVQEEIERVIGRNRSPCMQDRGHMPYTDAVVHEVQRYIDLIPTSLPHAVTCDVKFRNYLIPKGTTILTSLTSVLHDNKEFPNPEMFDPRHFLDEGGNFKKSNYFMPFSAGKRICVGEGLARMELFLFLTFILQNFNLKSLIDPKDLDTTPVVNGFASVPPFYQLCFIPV
Cytochrome P450 3A4 (Homo sapiens), sequence (P08684 whole entry, looked up): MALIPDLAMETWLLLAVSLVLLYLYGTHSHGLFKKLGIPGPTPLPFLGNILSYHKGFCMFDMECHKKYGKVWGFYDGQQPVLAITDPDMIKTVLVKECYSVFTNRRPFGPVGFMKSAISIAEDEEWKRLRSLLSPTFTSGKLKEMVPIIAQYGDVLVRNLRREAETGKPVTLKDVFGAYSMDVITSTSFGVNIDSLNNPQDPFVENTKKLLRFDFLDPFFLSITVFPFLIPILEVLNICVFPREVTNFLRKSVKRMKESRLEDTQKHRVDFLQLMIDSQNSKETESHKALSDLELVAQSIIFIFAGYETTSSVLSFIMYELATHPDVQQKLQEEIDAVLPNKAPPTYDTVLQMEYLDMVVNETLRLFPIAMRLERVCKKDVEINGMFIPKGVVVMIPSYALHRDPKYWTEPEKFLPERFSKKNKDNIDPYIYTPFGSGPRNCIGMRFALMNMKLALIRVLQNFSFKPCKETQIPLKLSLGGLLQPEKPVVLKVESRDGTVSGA

CC/C(=C(\c1ccccc1)c1ccc(OCCN(C)C)cc1)c1ccccc1
active: [1] 21.5 µM and 23.7 µM | [4] 71.2 µM | [5] 22.4 µM and 27 µM | BCL2L11 (gene 10018) 74.6 µM | [8] 92.5 µM | Caspase-3 (Homo sapiens) 66.4 µM | [10] 11.9 µM | [11] 72.5 µM and 77.4 µM | CYP2E1 (gene 1571) 17 µM and 23.7 µM | CYP4A11 (gene 1579) 19.7 µM and 22.4 µM
inactive: [2] | [3] | [4] | BCL2L11 (gene 10018) | [6] | [7] | [8] | Caspase-3 (Homo sapiens) | [9] | [10] | [12] | [13] | CYP2C8 (gene 1558) | [14]

C=C(C)C(N)=O
inactive: all assays above

O=C(c1ccc(OCCN2CCCCC2)cc1)c1c(-c2ccc(O)cc2)sc2cc(O)ccc12
active: [4] 67.7 µM | [11] 73.3 µM | [12] 80.5 µM | CYP2C9 (gene 1559) 50 µM | CYP2E1 (gene 1571) 69.1 µM
not listed: [13] | [14]
inactive: all other assays above
